# In the antibiotic and cytotoxicity screens of Wong et al. (2023):
# Out of some 39,000 compounds screened, about 1,500 (3.8%) were called active. This excerpt belongs to a sample that is enriched for actives.
# Tested on: HSkMC (human skeletal muscle cells)
# Assay: cytotoxicity call (relative viability < 0.9)
# Settings: 10 µM
row,Structure (SMILES),cytotoxicity call
1,C[C@H](CO)N1C[C@H](C)[C@H](CN(C)Cc2ccc(C(F)(F)F)cc2)Oc2c(NC(=O)c3ccc(-c4nccs4)cc3)cccc2C1=O,inactive
2,COC(=O)[C@@H](N)c1cccc(OC)c1,inactive
3,C[C@H]1CN([C@@H](C)CO)C(=O)Cc2cc(NC(=O)Nc3ccc(C(F)(F)F)cc3)ccc2O[C@H]1CN(C)C(=O)Nc1ccccc1,active
4,COc1ccc(CN(C)C[C@H]2OCCCC[C@H](C)Oc3ccc(NC(=O)Nc4cccc5ccccc45)cc3C(=O)N([C@H](C)CO)C[C@H]2C)cc1,active
5,COc1ccc(S(=O)(=O)Nc2ccc3c(c2)C(=O)N([C@@H](C)CO)C[C@@H](C)[C@@H](CN(C)Cc2ccc(-c4ccccc4)cc2)O3)cc1,active
6,CCC(=O)N(C)C[C@@H]1Oc2ncc(C#C[C@H](C)O)cc2C(=O)N([C@H](C)CO)C[C@H]1C,inactive
7,Cc1ccc(S(=O)(=O)Nc2cccc3c2O[C@@H](CN(C)S(=O)(=O)c2cccs2)[C@H](C)CN([C@@H](C)CO)C3=O)cc1,inactive
8,C[C@@H]1CN([C@H](C)CO)C(=O)c2cc(NC(=O)Nc3ccc(C(F)(F)F)cc3)ccc2O[C@@H](C)CCCCO[C@@H]1CN(C)Cc1ccccc1,active
9,C[C@@H]1CN([C@H](C)CO)C(=O)CCCn2cc(nn2)CO[C@H]1CN(C)C(=O)Nc1ccc(N2CCN(C)CC2)cc1,inactive
10,O=C(OC[C@H]1O[C@@H](OC(=O)c2cc(O)c(O)c(O)c2)[C@H](OC(=O)c2cc(O)c(O)c(O)c2)[C@@H](OC(=O)c2cc(O)c(O)c(O)c2)[C@@H]1OC(=O)c1cc(O)c(O)c(O)c1)c1cc(O)c(O)c(O)c1,active
11,CO[C@H](CN(C)S(=O)(=O)c1cccc(Cl)c1)[C@@H](C)CN([C@H](C)CO)S(=O)(=O)c1ccc(Cl)cc1,inactive
12,C[C@H]1CN([C@@H](C)CO)C(=O)Cc2cc(NC(=O)Nc3ccc(C(F)(F)F)cc3)ccc2O[C@H]1CN(C)Cc1ccncc1,inactive
13,C[C@@H]1CN([C@@H](C)CO)C(=O)c2cc(NC(=O)Nc3ccc(C(F)(F)F)cc3)ccc2O[C@@H](C)CCCCO[C@@H]1CN(C)Cc1ccc(C(F)(F)F)cc1,inactive
14,C[C@H](CO)N1C[C@H](C)[C@@H](CN(C)CC2CCCCC2)Oc2c(NC(=O)c3ccc(-c4nccs4)cc3)cccc2C1=O,inactive
15,C#CCN([C@H](/C=C/C1CC1)[C@@H](O)Cc1ccccc1)[C@@H](Cc1ccc(-n2cc(CCC(=O)NO)nn2)cc1)C(=O)OC,inactive
16,Cc1ccc(S(=O)(=O)Nc2ccc3c(c2)C(=O)N([C@H](C)CO)C[C@@H](C)[C@H](CN(C)C(=O)Nc2cccc4ccccc24)OCCCC[C@H](C)O3)cc1,inactive
17,C[C@H](CO)N1C[C@H](C)[C@@H](CN(C)Cc2ccc3c(c2)OCO3)Oc2c(NC(=O)Nc3ccc(C(F)(F)F)cc3)cccc2C1=O,active
18,C[C@@H]1CN([C@@H](C)CO)S(=O)(=O)c2ccc(C#Cc3ccccc3F)cc2O[C@@H]1CN(C)C(=O)Cc1cccnc1,inactive
19,C[C@@H]1CN([C@@H](C)CO)C(=O)c2cccc(NC(=O)Nc3cccc4ccccc34)c2O[C@H]1CN(C)S(=O)(=O)c1cccs1,inactive
20,COc1ccc(S(=O)(=O)N(C)C[C@H]2Oc3ccc(NS(=O)(=O)c4cccs4)cc3CC(=O)N([C@H](C)CO)C[C@@H]2C)cc1,inactive

row,Structure (SMILES),cytotoxicity call
1,C[C@@H]1CN([C@@H](C)CO)C(=O)c2cc(NS(=O)(=O)c3ccc(Cl)cc3)ccc2O[C@@H]1CN(C)Cc1ccc(-c2ccccc2)cc1,active
2,COCC(=O)Nc1ccc2c(c1)OC[C@@H](C)N(C(=O)c1ccccc1F)C[C@@H](C)[C@@H](OC)CN(C)C2=O,inactive
3,CC(C)(ON=C(C(=O)NC1C(=O)N2C(C(=O)[O-])=C(C[n+]3ccccc3)CSC12)c1csc(N)n1)C(=O)O (stereo not given),inactive
4,O=C1C=CC(=O)N1c1ccc(O)cc1,active
5,CC(C)(C)c1cc(C(=O)NN)no1,inactive
6,C[C@@H]1CCCCO[C@H](CN(C)CC2CC2)[C@H](C)CN([C@@H](C)CO)C(=O)c2cc(NC(=O)Nc3cccc4ccccc34)ccc2O1,inactive
7,C[C@H]1CN([C@@H](C)CO)C(=O)Cc2cc(NC(=O)Nc3ccc(C(F)(F)F)cc3)ccc2O[C@@H]1CN(C)Cc1ccc2c(c1)OCO2,inactive
8,CC(=O)OC1CCC2(C)C(CCC3C2CC(=O)C2(C)C3CC3OC4(CCC(C)CO4)C(C)C32)C1 (stereo not given),inactive
9,C[C@@H]1CN([C@@H](C)CO)C(=O)c2cccc(NC(=O)c3nc4ccccc4s3)c2O[C@@H]1CN(C)S(=O)(=O)c1cn(C)cn1,inactive
10,Cc1noc(C)c1S(=O)(=O)N(C)C[C@H]1OCCCC[C@H](C)Oc2ccc(NC(=O)Nc3ccccc3)cc2C(=O)N([C@H](C)CO)C[C@@H]1C,active
11,C[C@H]1CN([C@@H](C)CO)C(=O)Cc2cc(NS(=O)(=O)c3cccs3)ccc2O[C@@H]1CN(C)S(=O)(=O)c1cccs1,inactive
12,COc1ccccc1S(=O)(=O)N(C)C[C@@H]1OCc2cnnn2CCCC(=O)N([C@@H](C)CO)C[C@H]1C,inactive
13,CC(C)CCCC(C)C1CCC2C3CCC4CC(O)CCC4(C)C3CCC12C (stereo not drawn) [5alpha-CHOLESTANOL ],inactive
14,C=CC[C@@H](CC(=O)N(CCO)Cc1ccccc1)C(=O)N[C@@H](COC(=O)[C@@H](CC=C)CC(=O)OC(C)(C)C)Cc1c[nH]c2ccccc12,inactive
15,COc1ccc(NC(=O)Nc2cccc3c2O[C@@H](CN(C)Cc2ccc(Cl)c(Cl)c2)[C@H](C)CN([C@H](C)CO)C3=O)cc1,inactive
16,C[C@@H]1CN([C@H](C)CO)S(=O)(=O)c2ccc(-c3ccncc3)cc2O[C@@H]1CN(C)S(=O)(=O)c1ccccc1F,inactive
17,N[C@@H]1CC[C@@H](CCn2cc(-c3cccc(F)c3)nn2)O[C@H]1CO,inactive
18,C[C@@H](O)C#Cc1ccc2c(c1)O[C@H](CN(C)C(=O)Cc1ccccn1)[C@@H](C)CN([C@@H](C)CO)S2(=O)=O,inactive
19,Cc1ccc(S(=O)(=O)Nc2ccc3c(c2)C(=O)N([C@H](C)CO)C[C@H](C)[C@H](CN(C)Cc2ccc(C(F)(F)F)cc2)O3)cc1,inactive
20,COc1ccc([Si](C)(C)[C@@H]2[C@@H](CC(=O)N3Cc4ccccc4C[C@H]3CO)O[C@]3(C(=O)N(Cc4ccc(I)cc4)c4ccccc43)[C@H]2C)cc1,inactive

row,Structure (SMILES),cytotoxicity call
1,C[C@H]1CN([C@@H](C)CO)C(=O)c2cc(NC(=O)Nc3ccc(C(F)(F)F)cc3)ccc2O[C@@H]1CN(C)C(=O)NC1CCCCC1,inactive
2,CCC(C)C1OC2(C=CC1C)CC1CC(CC=C(C)C(OC3CC(OC)C(OC4CC(OC)C(O)C(C)O4)C(C)O3)C(C)C=CC=C3COC4C(OC)C(C)=CC(C(=O)O1)C34O)O2 (stereo not given),active
3,C[C@H]1CCCCO[C@@H](CN(C)Cc2ccc(C(=O)O)cc2)[C@@H](C)CN([C@@H](C)CO)C(=O)c2cc(NC(=O)Nc3cccc4ccccc34)ccc2O1,inactive
4,Cc1ccc(S(=O)(=O)N(C)C[C@@H]2Oc3ccc(NC(=O)Nc4ccc(C(F)(F)F)cc4)cc3CC(=O)N([C@H](C)CO)C[C@H]2C)cc1,inactive
5,C[C@@H]1CN([C@@H](C)CO)C(=O)c2cc(NC(=O)Cc3ccccc3)ccc2O[C@H]1CN(C)S(=O)(=O)c1cccs1,inactive
6,O=C(C[C@H]1C[C@H]2c3cc(NS(=O)(=O)c4ccc(F)cc4)ccc3O[C@H]2[C@@H](CO)O1)NC1CCCCC1,inactive
7,O=C(O)c1cncnc1N1CCCC1,inactive
8,CCS(=O)(=O)N1C[C@]2(CCN(CC2)C(=O)NC2CCCC2)c2c(n(c3cc(ccc23)OC)C)[C@@H]1CO,inactive
9,NCC1OC(OC2C(CO)OC(OC3C(O)C(N)CC(N)C3OC3OC(CN)C(O)C(O)C3N)C2O)C(N)C(O)C1O.O=S(=O)(O)O.O=S(=O)(O)O.O=S(=O)(O)O (stereo not given),inactive
10,COc1ccc(NC(=O)Nc2ccc3c(c2)C(=O)N([C@H](C)CO)C[C@@H](C)[C@@H](CN(C)Cc2ccc(Cl)c(Cl)c2)OCCCC[C@H](C)O3)cc1,inactive
11,COc1ccc(S(=O)(=O)Nc2cccc3c2O[C@H](CN(C)S(=O)(=O)c2cn(C)cn2)[C@@H](C)CN([C@@H](C)CO)C3=O)cc1,inactive
12,C[C@@H]1CN([C@H](C)CO)C(=O)c2cccc(NC(=O)Nc3ccc(C(F)(F)F)cc3)c2O[C@@H]1CN(C)C(=O)Nc1cccc2ccccc12,active
13,C[C@H]1CN([C@@H](C)CO)C(=O)Cc2cc(NC(=O)C3CC3)ccc2O[C@H]1CN(C)S(=O)(=O)c1ccc(F)cc1,inactive
14,C[C@H]1CN([C@@H](C)CO)C(=O)c2cccc(NC(=O)c3nc4ccccc4s3)c2O[C@H]1CN(C)S(C)(=O)=O,inactive
15,COc1ccc(S(=O)(=O)Nc2ccc3c(c2)C(=O)N([C@@H](C)CO)C[C@H](C)[C@H](CN(C)C(=O)Nc2cccc4ccccc24)OCCCC[C@H](C)O3)cc1,inactive
16,C[C@@H]1CCCCO[C@@H](CN(C)Cc2ccc(C(F)(F)F)cc2)[C@H](C)CN([C@H](C)CO)C(=O)c2cc(NC(=O)Nc3ccc(C(F)(F)F)cc3)ccc2O1,inactive
17,C[C@@H]1CN([C@@H](C)CO)C(=O)c2cc(NS(=O)(=O)c3cccs3)ccc2O[C@@H](C)CCCCO[C@@H]1CN(C)C(=O)Nc1ccccc1,inactive
18,O=C(C[C@H]1C[C@@H]2c3cc(NC(=O)Nc4ccc(C(F)(F)F)cc4)ccc3O[C@@H]2[C@H](CO)O1)NC1CCCCC1,inactive
19,C[C@H](CO)N1C[C@H](C)[C@H](CN(C)Cc2ccc(Cl)c(Cl)c2)Oc2ccc(NC(=O)Cn3cnnn3)cc2C1=O,inactive
20,CC(C)C#Cc1ccc2c(c1)O[C@@H](CN(C)C(=O)Cc1ccccn1)[C@H](C)CN([C@H](C)CO)S2(=O)=O,inactive
